Compounds without any hit were thinned out: in the full panel of roughly 83,000, 20% have a hit.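 The test compound was applied at a single concentration to cells in 96-well plates for 48 hours, and percent growth was recorded.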 Calls of active or inactive are those of the source.

For this assay, the system named is OVCAR-5 ovarian. Kind of assay: NCI-60 one-dose screen, 48 h (100 = growth as untreated, 0 = no growth, -100 = all killed). The following applies: 10 µM unless noted. On the procedure:
Growth inhibition of the OVCAR-5 human tumor cell line is measured as a screen for anti-cancer activity. Cells are grown in 96 well plates and exposed to the test compound for 48 hours. Compounds are tested at a single concentration, which is 10^-5 M for most compounds. The reported endpoint is percent growth (GI% or GIPRCNT), where numbers from 0 - 100% represent growth inhibition, and numbers from -100% - 0 represent cell death. For example, a value of 40 represents 60% growth inhibition. A value of 0 means no net growth occurred over the course of the experiment. A value of -40 indicates 40% of cells at the beginning of the experiment died by the end of the experiment. A value of -100 means all cells are dead at the end of the experiment.
NCI-60 Human Tumor Cell Lines Screen was performed using the standard one-dose NCI protocol, which is described in more detail at https://dtp.cancer.gov/discovery_development/nci-60/default.htm.
Compounds with GIPRCNT values below 10 were considered active. Activity score was based on GIPRCNT using the following formula: […]
Score is 0 for GIPRCNT values of 100 or above, 50 for GIPRCNT values of 0, and 100 for GIPRCNT values of -100.
As for `COC(=O)CNC(=O)[C@]12CCC(C)(C)C[C@H]1C1=CC[C@@H]3[C@@]4(C)Cc5c([nH]c6ccccc56)C(C)(C)[C@@H]4CC[C@@]3(C)[C@]1(C)CC2`, the growth is 95.4% (inactive).
With `O=S(=O)(NCCCNc1nccc(-c2c(-c3cccc(F)c3)nc3sccn23)n1)c1cccc(F)c1` the figure was 110% (inactive); with `COc1ccc(OC)c(-c2cc(-c3ccc(Cl)cc3)c3c(N)c(C(=O)c4ccc(Cl)cc4)sc3n2)c1`, 96.4% (inactive).
In the case of `CCOC(=O)C1=C(CCl)NC(=O)NC1c1ccc2c(c1)OCO2` (stereo not given), the growth is 24.6% (inactive).
With `Oc1cccc(CCc2ccc(Oc3cc(CCc4cccc(O)c4)cc(O)c3O)cc2)c1`, the growth is 107% (inactive).
As to `CCCCC/C=C/C(C)=C/C1CC(C)C/C=C/CCC(O)C(OC(N)=O)CCC(C)CC(O)C(C)C(=O)O1` (stereo not given), the growth was 102% (inactive).
For the compound `COc1ccc(/C=C/c2nc(Nc3cccc(NC(C)=O)c3)c3ccccc3n2)cc1`, the growth is 86.8% (inactive).
Turning to `CC1(C)NCCC[C@]2(C)[C@H]3CC[C@@H]4[C@H]5[C@H](C(=O)/C=C/c6ccco6)CC[C@]5(CO)CC[C@@]4(C)[C@]3(C)CC[C@@H]12`, the growth was 101% (inactive).
Consider `CC(C)c1ccc(Nc2ccc3c(OCCCN4CCN(C)CC4)cccc3n2)cc1`, for which the growth was 81.2% (inactive).
Consider `COc1cc(/C=C\C(=O)O)ccc1OCc1ccccc1`, for which the growth is 110% (inactive).
As for `C[C@H]1[C@H]2[C@H]3CC[C@@H]4[C@@]5(C)CC[C@H](O)C(C)(C)[C@@H]5CC[C@@]4(C)[C@]3(C)CC[C@]23CO[C@]1(C)[C@@H](C(=O)/C=C\c1ccco1)C3`, the growth is 102% (inactive).
Regarding `N#Cc1cccc(-c2ccc3c(c2)NC(=O)/C3=C\c2ccc[nH]2)c1`, the growth was 38.5% (inactive).
For the compound `O=C(Nc1ccc(-c2ccc3c(c2)NC(=O)/C3=C\c2ccc[nH]2)cc1)NC1CC1`, the growth was 105% (inactive).
On to `N/C(=N\C(N)=N\c1nc2ccccc2s1)c1ccnc(Br)c1`, for which the growth is 89.4% (inactive).
For the compound `O=C1c2cccc3c(-c4ccc5c(c4)ncn5C4CCCCC4)ccc(c23)C(=O)N1CCO`, the growth is 110% (inactive).
Consider `CCCOC(=O)N[C@H]1CCc2cc(OC)c(OC)c(OC)c2-c2ccc(SC)c(=O)cc21`, for which the growth was 33.9% (inactive).
With `CCOC(=O)CC1CSC(N/N=C/c2ccc(-n3cccn3)cc2)=N1` (stereo not given), the growth is 115% (inactive).
With `Cc1nc2sccn2c1-c1cn2ccsc2n1` the figure was 87.7% (inactive).
With `C[C@H]1[C@H](C)CC[C@]2(C(=O)Nc3ccc4ncccc4c3)CC[C@]3(C)C(=CC[C@@H]4[C@@]5(C)CCCNC(C)(C)[C@@H]5CC[C@]43C)[C@H]12`, the growth is 74.9% (inactive).
Under `COc1ccc(C(=O)CC#N)cc1` stands 105% (inactive); under `CC[C@]12C=CCN3CC[C@@]4(c5cc(NC(=O)CCC(=O)O[C@H]6CC[C@H]7[C@@H]8CCC9=CC(=O)CC[C@@H]9[C@H]8CC[C@]67C)c(OC)cc5N(C)[C@H]4[C@@](O)(C(=O)OC)[C@@H]1OC(C)=O)[C@@H]32`, 96.1% (inactive).
On to `COc1cc(/C(C)=C(\c2ccc(Cl)cc2)c2ccc(OCCN(C)C)cc2)ccc1F`, for which the growth was 75.3% (inactive).
`COc1cc2c(=O)n(CCCN(C)C)c3c4cc5c(cc4ccc3c2cc1OC)OCO5`: the growth was 112% (inactive).
Under `Cc1cnc(C(=O)Nc2nc3ccc(S(=O)(=O)Nc4ccc(C5(C(F)(F)F)CC5)cc4)cc3[nH]2)cn1` stands 38.8% (inactive); under `Cc1ccc(NC(C(=O)c2ccccc2)c2ccccc2)cc1` (stereo not given), 78.4% (inactive).
As for `Cc1ccc(NC(=O)c2cc(-c3nc4ccccc4s3)c(=O)n(NS(=O)(=O)c3ccc(Cl)cc3)c2N)cc1`, the growth is 110% (inactive).
With `C/C(=N\NC(=O)CSc1nc2ccccc2c(=O)n1Cc1ccc(S(N)(=O)=O)cc1)c1ccc(F)cc1` the figure was 96.4% (inactive); with `COc1ccc2c(c1)oc1c(C)c3c(c(C)c12)C(=O)N(CCN1CCOCC1)C3=O`, 92.6% (inactive); with `COc1cc(/C=C\c2cc(OC)c(OC)c(OC)c2)cc(N)c1OC`, 87.7% (inactive).
Take `NCCCCCCNc1cc(-c2cccc(OC(F)(F)F)c2)nc2ccc(N3CCCC3)cc12`: the growth was 12.6% (inactive).
For the compound `N#Cc1c(NCc2ccccc2I)sc2c1CCCCC2`, the growth is 96.3% (inactive).
`C=C(C)[C@@H]1CC[C@]2(C(=O)N[C@@H](Cc3ccccc3)C(=O)OC)CC[C@]3(C)[C@H](CC[C@@H]4[C@@]5(C)CCC(=O)C(C)(C)[C@@H]5CC[C@]43C)[C@@H]12`: the growth was 97.9% (inactive).
As for `COc1ccc(C(=O)C2C(C#N)C(C#N)C3C=Cc4ccccc4N32)cc1` (stereo not given), the growth was 31.4% (inactive).
As to `Cn1cc(CC2CC(=O)N(c3ccccc3)C2=O)sc1=NC(=O)c1ccccc1` (stereo not given), the growth was 95.2% (inactive).
Turning to `COc1ccc(C(C)=O)c(OC)c1`, the growth is 90.2% (inactive).
With `Cc1cnc(C(=O)Nc2nc3ccc(S(=O)(=O)Nc4ccc(C(C)(C)C)cc4)cc3[nH]2)cn1`, the growth was 34.8% (inactive).
As for `O=C(c1nc2ccccc2[nH]1)C1C(c2ccc(Cl)cc2)C2CC3CCCC[C@H]3N2[C@@]12C(=O)Nc1cc(Cl)ccc12` (stereo not given in full), the growth was 56% (inactive).
Take `Oc1ccc(C(c2ccc(O)cc2)c2ccc(Br)cn2)cc1`: the growth is 78.4% (inactive).
For `OCc1cnccc1NCCCCOc1ccc(Oc2ccccc2)cc1`, the growth is 84.1% (inactive).
Take `CCOC(=O)Oc1c(OC)cc(C(=O)c2ccc(OC)c(O)c2OC)cc1OC`: the growth is 76.6% (inactive).

Source of the values: PubChem BioAssay (NCI).
